Source: PubChem BioAssay (National Center for Advancing Translational Sciences (NCATS))
Shiga toxin inh: inhibitors of Shiga toxin in Vero cells. Vero cells, Shiga toxin protein synthesis inhibition reporter. actives 9.2% (n = 290,000). inhibition, % at 38.7 µM; in the data active = inhibition mostly above about 28%, no sharp cut-off; inactive = mostly below about 43%; also: 0% is about no effect
Pf growth 96h: P. falciparum growth inhibition at 96 hour, primary screen for plastid delayed-death inhibitors | P. falciparum luciferase reporter growth, 96 h | Potency, µM (doses to about 28.7 µM), inactives show top-dose activity change, negative = inhibition, usual class: inhibitors | actives 6.9% (n = 320,000) | AID 504834; also: potency is read from the fitted curve at half-maximal effect; % is scaled to controls: 0 for no effect and ±100 for the full control effect
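Luminescence readout: decreased luciferase signal marks inhibited growth of reporter-expressing P. falciparum in infected red cells (2% hematocrit, 0.05% parasitemia final), exposed to compound two generations (96 h, 37 C, 5% CO2).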
NS1 function inh: inhibitors of influenza NS1 protein function; Potency, µM (series often up to 46.1 µM), for inactives: top-dose activity, positive = more growth; actives 0.4% (n = 270,000); AID 2326; calls by dose curve; also: potency is read from the fitted curve at half-maximal effect; actives are rising curves; nearly all actives have a fitted effect of over 50% in size
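Recovery from NS1-induced slow growth read by OD600 in budding yeast switched to galactose assay medium (pH 6.0, -URA) at 1:100 dilution. Compound 23 nl per well; the matching strain lacking NS1 serves as control.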
Giardia FBPA inh: blocks Giardia fructose-bisphosphate aldolase activity; purified Giardia FBPA; Potency, µM (titrated, usually from 59.6 µM), inactives show at the highest dose activity, negative = inhibition, most hits filed as inhibitors; actives 0.71% (n = 290,000); AID 2451; also: potency is read from the fitted curve at half-maximal effect; % is scaled to controls: 0 for no effect and ±100 for the full control effect; nearly all actives have a fitted effect of over 55% in size
Target sequence (A8B2U2 whole entry, looked up): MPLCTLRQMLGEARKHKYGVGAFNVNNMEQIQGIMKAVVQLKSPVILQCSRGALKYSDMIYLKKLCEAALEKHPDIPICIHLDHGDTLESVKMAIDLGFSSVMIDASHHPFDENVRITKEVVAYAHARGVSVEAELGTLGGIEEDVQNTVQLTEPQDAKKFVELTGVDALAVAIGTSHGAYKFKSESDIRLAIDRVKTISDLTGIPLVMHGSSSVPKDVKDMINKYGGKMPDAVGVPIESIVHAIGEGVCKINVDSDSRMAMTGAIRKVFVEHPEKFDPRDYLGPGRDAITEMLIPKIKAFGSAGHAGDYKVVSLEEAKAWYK
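40 nM FBPA preincubated 10 min at RT with compound (up to 57.5 uM final), then substrate plus GAPDH/TPI/NAD/arsenate coupling and diaphorase/resazurin added. Fluorescence read after 20 min at RT, 525/598 nm.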
Cycloheximide cs: counter-screen hit for Shiga toxin inhibitors, cycloheximide; cell reporter, cycloheximide protein synthesis inhibition counterscreen; max response, %; actives 12% (n = 300,000); in the data active = max response mostly above about 13%, no sharp cut-off; inactive = mostly below about 14%; also: read at 38.3 µM for the half of the compounds with a filed dose; 0% is about no effect
Pf growth 48h: inhibits P. falciparum growth in the first generation, 48 h; P. falciparum luciferase growth in erythrocytes, 48 h; Potency, µM (doses to about 28.7 µM), for inactives: at the highest dose activity change, negative = inhibition, hits mostly inhibitors; actives 5.9% (n = 310,000); AID 504832; also: potency is read from the fitted curve at half-maximal effect; % is scaled to controls: 0 for no effect and ±100 for the full control effect
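Parasite viability was followed by luminescence of a genomically integrated firefly luciferase. Cultures held 0.1% parasitemia at 2% hematocrit (final), incubated under 5% CO2 at 37 C.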
* marks the source's active call; other numbers are inactive results; ? = inconclusive; . = no result given. The list is not random: actives were taken first. Their share in the collection is about 21%. Unless noted, calls follow the shape of the dose curve; as a rule, active = well fitted curve in the direction sought with a large enough effect; inconclusive = small, poorly fitted or top-dose-only effect, or another doubt; inactive = no such curve, though single readings can be large; an effect the other way counts as inactive or inconclusive.

SMILES | Shiga toxin inh | Pf growth 96h | NS1 function inh | Giardia FBPA inh | Cycloheximide cs | Pf growth 48h
CCC(C(=O)NCCCc1ccccc1)n1nc(C)c2c(C)n(-c3ccccc3)nc2c1=O (centres undefined) | 11 | -27% | -7% | . | -13 | -4%
O=C(Nc1cccnc1)c1ccc([N+](=O)[O-])o1 | 71* | 0% | -6% | -6% | 38* | ?
CC1=C(C(=O)Nc2ccccc2)C(c2ccc(C)o2)n2c(s/c(=C\c3ccco3)c2=O)=N1 (centres undefined) | 35 | ? | 25% | -15% | 7 | 13µM*
Cc1cc(C(C)(C)C)c(OC(=O)[C@@H]2OC(c3ccccc3)=C[C@H]2c2ccccc2)c(C(C)(C)C)c1 | . | ? | . | . | . | 5.2µM*
CCc1ccc2c(c1)C(c1ccc([N+](=O)[O-])cc1)=NNC(c1ccc(F)cc1)=N2 | 63* | ? | 10% | -1% | 24* | 42%
Cc1ccc(NC(=O)/C(Cl)=C\c2ccccc2)cc1 | 6 | 4% | -93% | 0% | 6 | 0%
Cc1ccc(-c2noc(-c3ccccc3C(=O)NCc3ccco3)n2)cc1 | 63* | 67% | -13% | -1% | 33* | 44%
N#Cc1ccc(/C=N/N=C(N)N)cc1 | -16 | . | 4% | -4% | -3 | ?
CC(C)CCN(CCC(C)C)C/C(O)=C(\C#N)c1nc(-c2ccccc2)cs1 | -8 | 2.6µM* | 4% | -10% | -1 | .
CCNC(=S)Nc1cc(C)ccn1 | 29* | 34% | 2% | -6% | 14 | -9%
COC(=O)c1ccccc1NC(=O)NCCc1ccccc1OC | 83* | 32% | -3% | -3% | 28* | 154%
CC(=O)NCCC(=O)N1CCc2c([nH]c3ccccc23)C1c1cccc(Cl)c1 (centres undefined) | 37 | 2% | 1% | -6% | -2 | -12%
CCC(C)N(C(=O)Cn1nnc(-c2ccc(F)cc2)n1)C1CCS(=O)(=O)C1 (centres undefined) | -19 | -28% | -13% | . | -4 | 1%
Cc1cc(C)nc(N2C(=O)CC(C(=O)O)NC2=NCCc2c[nH]c3ccccc23)n1 (centres undefined) | 17 | -12% | 7% | 3% | -7 | -17%
Cc1cc(Br)c2c(c1)/C(=C/C(=O)c1cccs1)C(=O)N2 | 4 | ? | -2% | -11% | -4 | -25%
C/C(=N\NC(=O)c1c(C)nc2ccccn12)c1ccco1 | 42* | 99% | . | 0% | 32* | 223%
Cc1sc2ncn(CC(=O)NCCCN3CC(C)CC(C)C3)c(=O)c2c1S(=O)(=O)N1CC(C)CC(C)C1 (centres undefined) | -6 | -11% | -20% | 5% | -1 | -18%
S=c1[nH]nc(-c2ccc(Cl)cc2Cl)n1-c1ccccc1 | . | ? | 4% | 20% | 40* | 194%
Cc1ccc(O)c(NC(=S)NC(=O)CC(C)C)c1 | 61* | 81% | -2% | 0% | 59* | 91%
Cc1cc(NC(=O)C2CCN(S(=O)(=O)c3c(C)noc3C)CC2)ccc1Br | -14 | ? | 12% | . | 0 | -17%
C/C(=N\NC(=O)Nc1ccccc1)c1ccccc1 | 32 | -28% | -19% | 5% | 20* | 53%
O=C(CSc1n[nH]c(=O)n1Cc1ccco1)c1ccc(F)cc1 | 14 | 3% | 0% | 6% | 1 | -19%
CCCc1ccc(C(=O)CCC(=O)O)cc1 | 65* | 6% | ? | 27% | 52* | 51%
COc1ccccc1N1C(=O)C2C(C(=O)c3ccccc3)=NN(c3ccccc3OC)C2C1=O (centres undefined) | -1 | -1% | -9% | 0% | -1 | 12%
Cc1ccc(S(=O)(=O)N2CCOCC2)cc1C(=O)NCc1ccccc1CN1CCCC1 | . | ? | . | . | . | -25%
SMILES | Shiga toxin inh | Pf growth 96h | NS1 function inh | Giardia FBPA inh | Cycloheximide cs | Pf growth 48h
COc1ccc2[nH]c(C(=O)N/N=C/c3ccccc3OC)cc2c1 | 27 | ? | -3% | 6% | 11 | .
CCOC(=O)C1CCCN(S(=O)(=O)c2ccc3c(c2)CC(C)N3C(=O)C2CC2)C1 (centres undefined) | 1 | 10µM* | -8% | 13% | 12 | -18%
O=C(Nc1cccc(-c2cn3cccnc3n2)c1)c1cccs1 | -3 | ? | -2% | 1% | 8 | 2%
O=C(c1c[nH]c(C(=O)N2CCN(Cc3ccccc3)CC2)c1)C1CCCCC1 | 51* | -187% | . | -1% | 24 | ?
N=c1c2c(n(Cc3ccc(Cl)cc3)c3c1CCC3)CCC2 | -5 | 25% | -23% | 2% | -5 | 0.21µM*
COc1ccc(OCCSc2ncc(CO)n2C)cc1 | 30 | 68% | 4% | 1% | 12 | 57%
CC(=O)c1ccc(NC(=O)COC(=O)CCC(=O)c2cccs2)cc1 | -10 | 35% | -2% | 9% | -1 | 3%
